Laboratory results published in PubChem BioAssay AID1053180 (Broad Institute, 2014).
Values joined by “and” are separate entries in the source; they are usually repeats but may differ in a detail not shown here. Identical values can stand only once. In all, about 9,600 compounds went through this assay and about 20 (0.2%) were called active.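 Rule for the calls: active = highest normalized replicate activity of 15 or more, or at least half the replicates reach 15 or more; inactive = neither condition met.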 This excerpt belongs to a sample that is enriched for actives. Where a structure was tested more than once in an assay, its records may differ in their call.

Assay: Pax4 mRNA upregulation in alpha cells – RT-PCR, mouse alpha TC1 cells, single point, primary screen (AID 1053180);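 note: Pax4 Ct normalized to GAPDH with activation seen as lower delta delta Ct; plate controls were plate neutral control wells for no effect and Pax4 plasmid positive control for full effect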
Details: Pax4 mRNA qPCR, 6 days, at 10 µM, stronger effect = higher value, 100% = Pax4 plasmid added at qPCR

Compound | activation
C/C=C/c1ccc([C@@H]2[C@H](CO)N3CCCCN(S(=O)(=O)c4ccc(OC)cc4)C[C@@H]23)cc1 | 0.0005% (inactive)
Cc1nn(C)cc1NC(=O)C[C@@H]1CC[C@@H]2[C@H](COc3ccc(NC(=O)c4cccc(F)c4)cc3C(=O)N2C)O1 | 0.0015% (inactive)
N#C[C@@H]1[C@@H](c2ccccc2-c2ccccc2F)[C@@H](CO)N1C(=O)Cc1ccccc1 | 0.0105% (inactive)
CCS(=O)(=O)Nc1ccc2c(c1)C(=O)N(C)C[C@H](OC)[C@@H](C)CN(C(=O)c1ccc3c(c1)OCO3)[C@@H](C)CO2 | 0% (inactive)
CCS(=O)(=O)Nc1ccc2c(c1)C(=O)N(C)[C@@H]1CC[C@H](CC(=O)NC3CCCCC3)O[C@@H]1CO2 | 0% (inactive)
CO[C@H]1CC[C@@H]2CCOc3c(C#N)cccc3C(=O)N(C)C[C@@H](OC)[C@@H](C)C(=O)N(C)C[C@H]1O2 | -0.0005% (inactive)
CO[C@H](CN(C)C(=O)C1CCOCC1)[C@@H](C)CN(C(=O)Nc1ccc(C(F)(F)F)cc1)[C@@H](C)CO | 0.0085% (inactive)
O=C1CNC[C@@H]2[C@H](c3ccc(-c4ccccc4F)cc3)[C@@H](CO)N12 | 0% (inactive)
O=C(C[C@@H]1C[C@@H]2c3cc(NS(=O)(=O)c4ccccc4)ccc3O[C@@H]2[C@H](CO)O1)NCC(F)(F)F | 0.001% (inactive)
CN(C)C(=O)c1cccc(-c2ccc(C3[C@@H]4CN(Cc5cocn5)C[C@H]3N4)cc2)c1 (stereo partly drawn) | 0.001% (inactive)
C/C=C/c1ccc([C@@H]2[C@H](CO)N(C(C)=O)[C@H]2CN(C(C)=O)C2CCCC2)cc1 | 0.004% (inactive)
COCC(=O)N1CCC2(CC1)CN(Cc1ccccc1Cl)[C@H](CO)c1[nH]c3cc(OC)ccc3c12 | 0.0015% (inactive)
CN(C)CC(=O)N1[C@H](C(=O)Nc2nccs2)[C@@H](CO)[C@@H]2Cn3c(ccc(C4=CCCCC4)c3=O)[C@@H]21 | 0% (inactive)
CCCNC(=O)[C@H]1[C@H](CO)[C@H]2Cn3c(ccc(/C=C/c4ccccc4)c3=O)[C@H]2N1CC1CC1 | 0% (inactive)
CCC(=O)N1[C@H](CO)[C@@H]2c3ccccc3N(C(=O)Nc3ccc(Cl)cc3)C[C@@H]21 | -0.0015% (inactive)
N#C[C@@H]1[C@H](c2ccccc2C2=CCCCC2)[C@H](CO)N1C(=O)CN1CCOCC1 | 0% (inactive)
CO[C@@H]1CN(C)C(=O)c2ccc(NC(=O)Nc3cc(F)ccc3F)cc2OC[C@H](C)N(C(=O)c2ccccn2)C[C@@H]1C | 0.0015% (inactive)
CCS(=O)(=O)Nc1ccc2c(c1)C(=O)N(C)[C@H]1CC[C@H](CC(=O)NCCCN3CCOCC3)O[C@H]1CO2 | 0% (inactive)
CC(C)CC#Cc1ccc([C@H]2[C@@H](CO)N3CCCCN(C(=O)Nc4ccccc4)C[C@@H]23)cc1 | 0.0025% (inactive)
CC(=O)N1[C@@H]2Cn3c(ccc(-c4cccnc4)c3=O)[C@H]1[C@@H](C(=O)NC1Cc3ccccc3C1)[C@@H]2CO | 0% (inactive)
CO[C@H]1CN(C)C(=O)c2cc(NC(=O)Nc3cccc(Cl)c3)ccc2OC[C@H](C)N(C(=O)Nc2c(C)noc2C)C[C@@H]1C | 0.004% (inactive)

Compound | activation
O=C(C[C@H]1CC[C@@H]2[C@H](COC[C@@H](O)CN2S(=O)(=O)c2cccc(Cl)c2)O1)N1CCOCC1 | 0% (inactive)
COc1ccc2c3c([nH]c2c1)[C@H](CO)N(S(=O)(=O)c1cn(C)cn1)CC31CCN(CC2CCCCC2)CC1 | 0.0045% (inactive)
CO[C@H]1CN(C)C(=O)c2cc(NC(=O)C3CCCCC3)ccc2OC[C@@H](C)N(C(=O)c2ccccc2)C[C@@H]1C | -0.0005% (inactive)
O=C(Nc1ccc(F)cc1)N1[C@@H]2CNc3ccccc3[C@@H]2[C@@H]1CO | 0.0065% (inactive)
O=C(C[C@H]1C[C@H]2c3cc(NS(=O)(=O)c4ccccc4)ccc3O[C@H]2[C@H](CO)O1)N1CCOCC1 | 0.0015% (inactive)
O=C(C[C@H]1CC[C@H]2[C@@H](COC[C@H](O)CN2Cc2ccc3c(c2)OCO3)O1)N1CCCCC1 | 0.0435% (inactive)
C(=C\c1ccc(C2[C@@H]3CN(Cc4nccs4)C[C@H]2N3)cc1)/c1ccccc1 (stereo partly drawn) | 0.714% (inactive) and 0.0635% (inactive)
Cc1ccccc1-c1ccc(C2[C@@H]3CN(Cc4ccc5c(c4)OCO5)C[C@H]2N3)cc1 (stereo partly drawn) | 0.039% (inactive) and 0.046% (inactive)
O=C(Cc1ccccc1)N1CC[C@@H]2[C@@H](CO)Nc3ccc(C#Cc4cccc(F)c4)cc3[C@@H]21 | 0.0035% (inactive)
O=C(C[C@H]1CC[C@@H]2[C@H](COC[C@H](O)CN2Cc2nccs2)O1)N1CCC(Cc2ccccc2)CC1 | 0.0115% (inactive)
COc1cccc(-c2cccc(-c3nc(C(=O)O)cc4c3[C@H](CCO)N(S(=O)C(C)(C)C)C4)c2)c1 (stereo partly drawn) | 0.001% (inactive)
CO[C@H]1CC[C@H]2CCOc3c(C#N)cccc3C(=O)N(C)C[C@H](OC)[C@H](C)C(=O)N(C)C[C@@H]1O2 | -0.0005% (inactive)
O=C1CN(S(=O)(=O)c2cccc(F)c2)C[C@@H]2[C@@H](c3ccc(C4=CCCC4)cc3)[C@H](CO)N12 | 0.006% (inactive)
O=C(NC[C@@H]1[C@@H](c2ccccc2)[C@@H](CO)N1Cc1ccccn1)C1CCCC1 | -0.003% (inactive)
C/C=C/c1ccc([C@@H]2[C@H](CO)N(C(C)=O)[C@H]2CNC(=O)c2ccccc2)cc1 | 0.0015% (inactive)
CN(C[C@@H]1[C@@H](c2ccccc2)[C@H](CO)N1CC1CC1)C(=O)c1ccc(F)cc1 | -0.002% (inactive)
CO[C@@H]1CN(C)C(=O)c2ccc(NC(=O)c3ccccc3F)cc2OC[C@H](C)N(C)C[C@H]1C | 0.0025% (inactive)
COCC(=O)N1[C@@H](C#N)[C@@H](c2ccccc2C2=CCCC2)[C@@H]1CO | 0.01% (inactive)
COc1ccc2c3c(n(C)c2c1)[C@H](CO)N(S(=O)(=O)c1ccc(C)cc1)CC31CCN(C)CC1 | 0.052% (inactive)
COc1ccc2c3c(n(C)c2c1)[C@@H](CO)NCC31CCN(CC2CCCCC2)CC1 | 0.027% (inactive)
COc1ccc(S(=O)(=O)Nc2ccc3c(c2)C(=O)N([C@@H](C)CO)C[C@H](C)[C@H](CN(C)S(=O)(=O)c2ccc(Cl)cc2)OCCCC[C@H](C)O3)cc1 | 0.0535% (inactive)

Compound | activation
Cc1ccc(S(=O)(=O)N(C)C[C@@H]2OCCCC[C@@H](C)Oc3ccc(NC(=O)c4ccncc4)cc3C(=O)N([C@@H](C)CO)C[C@H]2C)cc1 | 0% (inactive)
CO[C@@H](CN(C)Cc1cc(F)ccc1F)[C@@H](C)CN(C(=O)Nc1ccc(C(F)(F)F)cc1)[C@H](C)CO | 19.2% (active)
CCCN1C[C@H](C)[C@H](OC)CN(C)C(=O)c2ccc(NS(=O)(=O)c3cn(C)cn3)cc2OC[C@@H]1C | 0.0005% (inactive)
CO[C@@H]1CC[C@H]2CCOc3c(C#N)cccc3C(=O)N(C)CCCC(=O)N(C)C[C@H]1O2 | 0.001% (inactive)
O=C(CC1CC1)N1CC[C@@H]2[C@H]1c1cc(-c3ccc(F)cc3)ccc1N[C@@H]2CO | 0.0045% (inactive)
C[C@H](CO)N1C[C@H](C)[C@@H](CN(C)Cc2ccc(Oc3ccccc3)cc2)Oc2c(NC(=O)CCC(F)(F)F)cccc2C1=O | 0.039% (inactive)
C/C=C/c1ccc(C2[C@@H]3CN(S(=O)(=O)c4ccccc4F)C[C@H]2N3)cc1 (stereo partly drawn) | 0.01% (inactive)
C[C@@H]1CN([C@H](C)CO)C(=O)Cc2cc(NC(=O)C3CCCCC3)ccc2O[C@H]1CN(C)Cc1ccc(Cl)c(Cl)c1 | 0.389% (inactive)
O=C(C[C@@H]1CC[C@H](NC(=O)c2ccc3c(c2)OCO3)[C@@H](CO)O1)NCc1ccc(Oc2ccccc2)cc1 | 0.006% (inactive)
CN1C(=O)c2cc(NC(=O)c3cnccn3)ccc2OC[C@@H]2O[C@H](CC(=O)NCC3CCCCC3)CC[C@@H]21 | 0.05% (inactive)
O=C(NCc1ccccc1)[C@H]1[C@H](CO)[C@H]2Cn3c(cccc3=O)[C@@H]1N2C(=O)Cc1ccccn1 | 0% (inactive)
O=C(C1CCOCC1)N1CC(=O)N2[C@H](CO)[C@@H](c3ccc(/C=C/c4ccccc4)cc3)[C@H]2C1 | 0.002% (inactive)
COc1ccc2c3c(n(C)c2c1)[C@@H](CO)N(CC1CC1)CC31CN(C(=O)c2ccc3c(c2)OCO3)C1 | 8.42% (active)
COc1ccccc1NC(=O)N1CC(=O)N2[C@H](CO)[C@@H](c3ccc(C#CC(C)C)cc3)[C@@H]2C1 | 0.007% (inactive)
C(=C\c1ccc(C2[C@@H]3CN(Cc4ccc5c(c4)OCO5)C[C@H]2N3)cc1)/c1ccccc1 (stereo partly drawn) | 10.3% (active) and 0.0555% (inactive)
COc1ccc2c3c(n(C)c2c1)[C@H](CO)N(C)CC31CN(S(=O)(=O)c2cccs2)C1 | 0.001% (inactive)
CCC(=O)N1CC2(C1)CN(C(=O)c1cnccn1)[C@@H](CO)c1c2c2ccc(OC)cc2n1C | 0.0005% (inactive)
Cc1ccc(S(=O)(=O)Nc2cccc3c2O[C@@H](CN(C)C(=O)Nc2ccc(C(F)(F)F)cc2)[C@@H](C)CN([C@H](C)CO)C3=O)cc1 | 0.002% (inactive)
COCC(=O)Nc1ccc2c(c1)[C@H]1C[C@@H](CC(=O)N[C@@H](C)c3ccccc3)O[C@@H](CO)[C@H]1O2 | 0.004% (inactive)
CN1c2ccc(-c3ccc(C#N)cc3)cc2[C@H]2[C@H](CCN2S(=O)(=O)c2ccc(F)cc2)[C@@H]1CO | 0.036% (inactive)
C[C@@H]1CN([C@H](C)CO)C(=O)c2cc(NS(=O)(=O)c3ccccc3)ccc2O[C@@H](C)CCCCO[C@@H]1CN(C)C(=O)C1CCCCC1 | -0.001% (inactive)
